Most compounds without a hit are left out; they make up all but 6.5% or so of the library.
DPM-DC inhibit – inhibitors of Streptococcus pneumoniae diphosphomevalonate decarboxylase. 0.49% of 65,000 active. calls only at 10 µM. purified DPM-DC, PK/LDH coupled NADH fluorescence;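 active means the 320 compounds with the highest percent inhibition in the single-dose primary screen, excluding strongly autofluorescent ones, cut at about 32% in these data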;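 further: kinetic rate of NADH fluorescence loss reporting ADP formed by the decarboxylase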
Spn PMK inh – blocks S. pneumoniae phosphomevalonate kinase; purified PMK, PK/LDH-coupled NADH absorbance 340 nm; inhibition, % at 10 µM; 0.49% of 65,000 active; AID 539;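 active means top-ranked compounds by inhibition in the single 10 µM screen, taking a fixed number of the strongest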
Autofluor 339 – intrinsic fluorescence of library compounds, ex339/em460 – biochemical, MLSMR library, data from DPM-DC assay, artefact control, profiling panel; compound autofluorescence, ex339/em460 nm, NADH buffer; active compounds read high; 1 = no-compound wells, NADH background; fluorescence fold increase at 10 µM; 5.5% of 65,000 active;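 active means at 10 µM, mean starting fluorescence two-fold or more over control wells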;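 further: signal is the first read of a kinetic run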
NADH coupling – inhibitors of enzymes used to reach an NAD/NADH endpoint | 0.02% of 65,000 active | IC50, µM (highest dose often 10 µM) | coupled PK/LDH NADH assays, four targets | AID 774;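 active means single-dose screening hits from any of four coupled enzyme assays that gave an IC50 when retested across doses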;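 further: the DPM-DC format reads NADH fluorescence rather than 340 nm absorbance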
A340 absorber – absorbance at 340 nm; compound absorbance at 340 nm, fold over control; fold change at 10 µM; 65,000 tested, under 10 active;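 active means at 10 µM dose, initial 340 nm absorbance at least 2 fold that of control wells; inactive means change under 2 fold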;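 further: initial absorbance extrapolated from kinetic A340 decline of NADH oxidation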
Spn MK inh – blocks S. pneumoniae mevalonate kinase. purified MK, PK/LDH-coupled NADH absorbance 340 nm. inhibition, % at 10 µM. 0.48% of 65,000 active;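 active means ranked among the strongest by inhibition in the single 10 µM screen, a fixed top-ranked set picked for dose follow-up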
Each line names hits and unclear results; the compound was inactive in the other large screens.

Cc1cccc(N2CCN(CC(=O)NCC3CCCCC3)CC2)c1C	none
COC(=O)CSc1nc(N2CCOCC2)c2c(c1C#N)CC(C)(C)N(C)C2	Autofluor 339 2.1
Cc1ccc(S(=O)(=O)NCC(=O)N(CC(=O)NCC2CCCO2)C2CCCC2)cc1 (stereo not drawn)	none
CC(C)C1N=C2c3ccccc3N=C(SCC#N)N2C1=O (stereo not drawn)	Autofluor 339 2.57
Cc1oc(-c2cccs2)[n+]([O-])c1C	none
CC1=CC(C)(C)Nc2ccc(C)cc21	Autofluor 339 2.6
COc1cc(OC)cc(C(=O)N2CCN(Cc3ccccc3C(F)(F)F)CC2)c1	Spn MK inh 50.0
COC(=O)CSc1nnc(CNC(=O)c2ccccc2OC)n1-c1ccc(OC)cc1	none
CCN(C(=O)c1cc2cc3ccc(C)cc3nc2o1)c1ccc(OC)cc1	none
O=C(Nc1ccc2oc(-c3ccccc3)nc2c1)c1cccnc1	none
COc1ccccc1N1CCN(Cc2nc(N)nc(Nc3ccc(C)c(Cl)c3)n2)CC1	none
Cc1ccc2c(c1)c1c(n2CC2COC(C)(C)O2)C(=O)CCC1 (stereo not drawn)	Autofluor 339 2.2 (not shown: DPM-DC inhibit)
Cn1cc(C(=O)NCCN2CCN(c3ccccc3F)CC2)c2c3ccccc3n(C)c2c1=O	Autofluor 339 3.47
COc1ccc(Cl)cc1S(=O)(=O)N1CCN(C(=O)c2ccco2)CC1	none
CCC(=O)Nc1ccc(S(=O)(=O)c2ccc(NC(=O)CC)cc2)cc1	none
CC(C)Cc1nc(N2CCN(C(=O)C(C)C)CC2)c(C#N)c2c1CCC2	Autofluor 339 2.1 (not shown: DPM-DC inhibit)
CC1NC2(C(=O)N(Cc3ccccc3)c3ccccc32)C2C(=O)N(c3ccccc3)C(=O)C12 (stereo not drawn)	none
CCCN1Cc2cccc(C(=O)Nc3ccc(CN4CCCC4)cc3)c2C1=O	none
COCCCn1c(=N)c(C(=O)NCC2CCCO2)cc2c(=O)n3cccc(C)c3nc21 (stereo not drawn)	Autofluor 339 2.9 (not shown: DPM-DC inhibit)
CCN(CC)C(=O)C1CCCN(C/C=C/c2ccccc2)C1 (stereo not drawn)	Spn MK inh 47.0
CCOC(=O)CCc1nc2ccccc2[nH]c1=O	Autofluor 339 2.2
CC1(C)Cc2ccccc2-c2nc(NCCCO)n(-c3ccccc3)c(=O)c21	Autofluor 339 2.1 (not shown: DPM-DC inhibit)
CC(OC(=O)c1cccs1)C(=O)NCC1CCCO1 (stereo not drawn)	Spn PMK inh 25
COc1ccc(NC(=O)c2cnc3n(c2=O)CCS3)cc1OC	none
Cc1nc2cc(NC(=O)NCc3ccco3)ccc2n1C	DPM-DC inhibit active
CCCCn1c(SCC(=O)NCc2ccco2)nnc1-c1ccco1	none
COc1ccc(-c2nc(C#N)c(N3CCN(c4cccc(Cl)c4)CC3)o2)cc1OC	Autofluor 339 2.07
COc1ccc(S(=O)(=O)N(Cc2cc3ccc(OC)cc3[nH]c2=O)CC2COCCO2)cc1 (stereo not drawn)	Autofluor 339 2.31
Cc1cc2n(n1)C(c1sccc1C)Nc1c(C)cccc1-2 (stereo not drawn)	Autofluor 339 2.1
CCOC(=O)c1cccc(NC(=O)Cn2c(CC(=O)NC)nc3ccccc32)c1	none
COc1ccc(CCNc2oc(Cc3ccccc3)nc2C#N)cc1OC	none
Cc1cc(C(=O)CSc2nnc(-c3cccs3)o2)c(C)n1-c1ccccc1	none
Cc1ccccc1N1C(=O)CC(N2CCC(C(N)=O)CC2)C1=O (stereo not drawn)	none
Cc1cc(=O)n2nc(N3CCCC(C(=O)NCCCN4CCc5ccccc5C4)C3)sc2n1 (stereo not drawn)	none
COc1ccccc1NC(=O)C1CCCCC1	none
CCOC(=O)Cc1c(C)nc2c(-c3ccccc3)c[nH]n2c1=O	Autofluor 339 2.2 (not shown: DPM-DC inhibit)
COc1ccc2cc(CN(Cc3cccnc3)Cc3nnnn3Cc3ccccc3)c(=O)[nH]c2c1	none
COC(=O)C1=CN(CCCN2CCCC2=O)C=C(C(=O)OC)C1c1ccccc1C(F)(F)F	Autofluor 339 2.2 (not shown: DPM-DC inhibit)
Nc1ccc(-c2nc3c(Cl)c(N)ccc3[nH]2)cc1	Autofluor 339 3.6 (not shown: DPM-DC inhibit)
O=C(CSc1nc(-c2ccccc2)cs1)N1CCN(C(=O)c2ccco2)CC1	Spn PMK inh 29
CCOC(=O)C1=C(C)Nc2nc(SC)nn2C1c1ccc(C(=O)OC)cc1 (stereo not drawn)	none
CN(C)C(=O)Nc1cnc2ccccc2c1	DPM-DC inhibit active
CN(c1ccc(F)cc1)S(=O)(=O)c1ccc2[nH]cc(C(=O)O)c(=O)c2c1	none
COc1ccc2c(c1)C(=O)OC2CC(=O)O (stereo not drawn)	none
CCOC(=O)C1CCN(Cc2ccc(OC)cc2OC)CC1	Spn MK inh 51.0
Cc1cc(C)nc(N2CCC(C(=O)Nc3ccc(Oc4ccccc4)cc3)CC2)n1	none
CN1CC(=O)NC1=NC(=O)C12CC3CC(CC(C3)C1)C2	DPM-DC inhibit active
Cc1cc2nn(-c3ccccc3)nc2cc1NC(=O)c1cccs1	none
Cc1cc(Oc2ccccc2)nc2ccc(O)cc12	Autofluor 339 2.1 (not shown: DPM-DC inhibit)
CC1CCN(C(=O)CSc2ccc3nnc(-c4ccc(F)cc4)n3n2)CC1	Autofluor 339 2.26
CCN1CCc2nc(SCC(=O)Nc3ccc(OC)cc3)c(C#N)cc2C1	none
CC(=O)c1ccc(NC(=O)CCc2c(C)nc3ncnn3c2C)cc1	none
COc1ccccc1-n1c(CNC(=O)c2ccco2)nnc1SCC(=O)Nc1ccc(F)cc1	none
O=C(CSc1nnnn1Cc1ccccc1)NCCc1ccccc1	DPM-DC inhibit active
CCOC(=O)Cc1c(C)nc2cc(-c3ccc(C)cc3)[nH]n2c1=O	none
Cc1ccc2[nH]c3c(NCCCN4CCCC4=O)ncnc3c2c1	Autofluor 339 3.77 (not shown: DPM-DC inhibit)
Cc1cc2c(c(N)n1)c(=O)oc1ccccc12	Autofluor 339 3.7 (not shown: DPM-DC inhibit)
CCOc1ccccc1NC(=O)CSc1nnc(-c2ccccc2Cl)n1Cc1ccco1	none
Cn1cnc(S(=O)(=O)NCc2cccs2)c1	none
O=c1c2[nH]c3ccccc3c2ncn1CCN1CCCCC1	Autofluor 339 2.1
CCN(CC)CCCNC(=O)c1cc2c(-c3ccc(Cl)cc3)nn(C)c2s1	Autofluor 339 2.14 (not shown: DPM-DC inhibit)
COc1ccc(OC)c(S(=O)(=O)N2CCC(C(=O)NCc3ccccc3OC)CC2)c1	none
CCOC(=O)C1CCN(c2ncnc3c2[nH]c2cccc(OC)c23)CC1	Autofluor 339 3.7 (not shown: DPM-DC inhibit)
CCN(CC(=O)NCc1ccc(F)cc1)C(=O)C1CCN(C(=O)Nc2ccccc2)CC1	none
COc1cccc(OC)c1C(=O)N1CCN(Cc2ccccc2C(F)(F)F)CC1	none
O=C1CC(Sc2nnnn2C2CCCCC2)C(=O)N1c1ccccc1 (stereo not drawn)	none
CCOc1ccc2[nH]c(=O)c(C(c3nnnn3CC3CCCO3)N3CCc4ccccc4C3)cc2c1 (stereo not drawn)	Spn PMK inh 28.0
Fc1cccc(Cl)c1Cn1nnc2c(N3CCC4(CC3)OCCO4)ncnc21	none
CCN1CCCC1CNc1ncnc2c1[nH]c1ccc(Cl)cc12 (stereo not drawn)	none
CCOc1ccc(NC(=O)CS(=O)CC(=O)NC2CCCc3ccccc32)cc1 (stereo not drawn)	none
CCSc1nnc(N2C(=O)CC(c3ccsc3)C3=C2CC(C)(C)CC3=O)s1 (stereo not drawn)	none
Cn1c(NCCO)nc2c(c1=O)C1(CCCCC1)Cc1ccccc1-2	Autofluor 339 2.2 (not shown: DPM-DC inhibit)
Cc1cc(=O)oc(C)c1C(=O)NCc1ccccn1	none
CC1(C)CC2(CCO1)N1CC3(C)CN2CC(C)(C1)C3O (stereo not drawn)	none
COC(=O)c1oc2ccc(Br)cc2c1NC(=O)CN1CCN(C)CC1	none

Bioassay records from PubChem.
